Data from PubChem BioAssay AID623870 (Broad Institute, 2012).
Hit rate of the full screen: of about 390,000 compounds, about 2,600 (0.67%) were called active.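 Rule for the calls: active = mean inhibition of replicates at least 50% and at least half of replicates each reaching 50%; inconclusive = half or more replicates reach 50% but mean below 50%; inactive = the rest.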 Only a selection was taken, and actives are over-represented in it overall.

What follows are molecules tested against Transforming acidic coiled-coil-containing protein 3 (Homo sapiens) (UniProt Q9Y6A5) (assay: disruptors of ARNT/TACC3 protein interaction, primary screen, biochemical, AlphaScreen, single concentration (AID 623870;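 note: 0% = complete ARNT plus TACC3 wells and 100% = ARNT alone without TACC3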)). Settings: AlphaScreen His-ARNT PAS-B/GST-TACC3 binding, luminescence; at 9.99 µM; hits give high values; TACC3 fragment carries E629A point mutation.

SMILES	inhibition
COc1ccccc1S(=O)(=O)N1CC[C@H]2[C@@H](CO)N(C)c3ccc(C#Cc4ccccc4)cc3[C@H]21	9.34% (inactive)
O=C(Nc1ccccc1)Oc1cccc2cccnc12	-7.89% (inactive)
Cn1c(SCC(=O)C(C)(C)C)nnc1-c1ccccn1	13.6% (inactive)
CNC(=S)N/N=C/c1ccc(N2CCOCC2)s1	46.8% (active)
COc1ccc(S(=O)(=O)N(C)C[C@H]2OCCCC[C@H](C)Oc3ccc(NC(=O)CCC(F)(F)F)cc3C(=O)N([C@@H](C)CO)C[C@@H]2C)cc1	1.97% (inactive)
O=C(COC(=O)c1ccc(Br)o1)NC12CC3CC(CC(C3)C1)C2	6.24% (inactive)
Cc1ccccc1CSc1nnc(-c2cccnc2)n1N	-2.01% (inactive)
O=C1c2ccccc2-c2ncnc3c(N4CCOCC4)cc(N4CCOCC4)c1c23	11.8% (inactive)
C[C@H]1CN([C@@H](C)CO)C(=O)c2cc(NC(=O)CCN3CCOCC3)ccc2O[C@@H]1CN(C)C(=O)Nc1ccc(C(F)(F)F)cc1	26.6% (inactive)
Cc1noc(C)c1NC(=O)Nc1ccc2c(c1)C(=O)N([C@@H](C)CO)C[C@H](C)[C@H](CN(C)S(=O)(=O)c1cn(C)cn1)OCCCC[C@@H](C)O2	-9.38% (inactive)
Cc1cc(C)nc(N/N=C/c2c(CO)cnc(C)c2O)n1	63% (active)
CCC(=O)N[C@H]1CC[C@H](CCn2cc(-c3cccc(OC)c3)nn2)O[C@H]1CO	-6.96% (inactive)
O=C(C[C@@H]1C[C@H]2c3cc(NC(=O)Nc4ccccc4F)ccc3O[C@H]2[C@@H](CO)O1)NCc1ccncc1	-5.98% (inactive)
COc1ccc(C(=O)Nc2ccc3c(c2)C(=O)N(C)C[C@@H](OC)[C@H](C)CN(C(C)=O)[C@@H](C)CO3)cc1	-6.1% (inactive)
COc1cccc(-c2coc3cc4oc(=O)c(CC(=O)O)c(C)c4cc23)c1	17.2% (inactive)
O=C(NCCCn1ccnc1)c1cc(-c2ccccc2)on1	1.74% (inactive)
N#CC1=C(N)Oc2c(ccc3cccnc23)C1c1ccncc1 (configuration not stated)	71.2% (active)
COc1ccccc1NC1=NC(c2ccc(Cl)cc2)N=C(N)N1 (configuration not stated)	-1.44% (inactive)
O=C(C[C@@H]1C[C@H]2c3cc(NC(=O)C4CCOCC4)ccc3O[C@H]2[C@H](CO)O1)NCc1ccc2c(c1)OCO2	-5.45% (inactive)
CO[C@@H]1CN(C)C(=O)c2ccc(NC(=O)Nc3ccccc3)cc2OC[C@H](C)N(C(=O)CC2CC2)C[C@@H]1C	-5.39% (inactive)
O=S(=O)(N[C@@H]1CC[C@@H](CCn2cc(-c3ccccn3)nn2)O[C@@H]1CO)c1cccc(Cl)c1	69.9% (active)
COC(=O)CCCCCCC(=O)Nc1ccc(C2OC(CSc3nc(-c4ccccc4)c(-c4ccccc4)o3)CC(c3ccc([N+](=O)[O-])cc3)O2)cc1 (configuration not stated)	1.18% (inactive)
CO[C@H]1CN(C)C(=O)c2cc(NC(=O)C3CCOCC3)ccc2OC[C@@H](C)N(Cc2cccnc2)C[C@@H]1C	-4.49% (inactive)
O=C(C[C@@H]1CC[C@@H]2[C@H](COC[C@@H](O)CN2Cc2ccccc2)O1)NCCc1ccccc1	0.273% (inactive)

SMILES	inhibition
COc1ccc(S(=O)(=O)N(C)C[C@@H]2OCc3ccccc3-c3ccccc3C(=O)N([C@@H](C)CO)C[C@@H]2C)cc1	-0.955% (inactive)
OCCn1c(-c2ccccc2)csc1=Nc1ccccc1	51% (active)
Cc1nn(C)cc1/C=C1\CCC/C(=C\c2cn(C)nc2C)C1=O	2.65% (inactive)
CO[C@H](CN(C)C(=O)c1cnccn1)[C@@H](C)CN([C@@H](C)CO)S(=O)(=O)c1ccc(C)cc1	3.1% (inactive)
C[C@H](CO)N1C[C@H](C)[C@@H](CN(C)Cc2ccncc2)Oc2ncc(C#CC3CC3)cc2C1=O	-1.14% (inactive)
CC1=C(C(=O)OC2CCCCC2)C(c2cccnc2)n2ncnc2N1 (configuration not stated)	-3.41% (inactive)
CCOc1ncccc1C(=O)NCCc1ccc(OC)cc1	3.87% (inactive)
O=C(Nn1cc(C(=O)N2CCN(c3ccccc3F)CC2)c2ccccc2c1=O)c1cnccn1	68.5% (active)
COc1cc(C(=S)NCc2ccccc2)cc(Br)c1O	49.6% (active)
O=C(CCCN1C(=O)c2cccc3cccc(c23)C1=O)N1CCN(Cc2ccc3c(c2)OCO3)CC1	-11.4% (inactive)
COc1cc(C(=O)NCc2ccc(-n3cccc3)cc2)cc(OC)c1OC	-1.7% (inactive)
COc1ccc(NC(=O)O[C@@H](c2ccc(OCCO)cc2)[C@@H](C)CCO)cc1	-10.6% (inactive)
CC[C@H](C)[C@@H](C(=O)N1CCNCC1)n1cc([C@@H](N)Cc2ccc(O)cc2)nn1	-3.75% (inactive)
COc1cc(CNCc2ccc(OC)c3ccccc23)cc(OC)c1OC	4.98% (inactive)
O=S(=O)(c1ccc(F)cc1)N1CCCCN2[C@H](CO)[C@@H](c3ccc(C#CC4CCCC4)cc3)[C@H]2C1	5.01% (inactive)
COc1ccc(NC(=O)Nc2ccc3c(c2)C(=O)N([C@H](C)CO)C[C@H](C)[C@H](CN(C)S(=O)(=O)c2ccc(OC)cc2)O3)cc1	8.74% (inactive)
CCC(=O)Nc1ccc2c(c1)OC[C@H](C)N(C(=O)c1ccncc1)C[C@H](C)[C@H](OC)CN(C)C2=O	6.95% (inactive)
COc1cccc(C(CC(=O)NCCN2CCOCC2)NS(=O)(=O)c2ccc(C)cc2)c1OC (configuration not stated)	-9.59% (inactive)
CC(C)NC(=O)N1[C@@H]2c3ccc(-c4ccc(F)cc4)c(=O)n3C[C@@H]2[C@@H](CO)[C@@H]1C(=O)N1CCOCC1	17.2% (inactive)
C[C@H]1CN([C@@H](C)CO)C(=O)c2cc(NC(=O)Cn3cnnn3)ccc2O[C@@H]1CN(C)C(=O)Nc1ccccc1	-0.158% (inactive)
COc1ccccc1Nc1nc(N)nc(CN(C)C2CCCCC2)n1	54% (active)
CCOC(=O)C1CCN(S(=O)(=O)c2c(C)noc2C)CC1	-6.32% (inactive)
Cc1ccc(OS(=O)Nc2cccc3nccnc23)cc1 (configuration not stated)	69.3% (active)
